Screens deposited in PubChem by National Center for Advancing Translational Sciences (NCATS).
Hits are enriched below; roughly 3.6% of the tested compounds scored in any of these assays.
S16 viability = Cell viability qHTS assay in S16 Pmp22-F2sN cells; S16 Pmp22-F2sN Schwann cells viability, CellTiter-Glo, 24 h; 43,000 tested, 0.48% active; Potency, µM (titrated, usually from 57.5 µM), for the others: at the top dose activity change, negative = cytotoxicity, actives largely listed as cytotoxic; also: potency is read from the fitted curve at half-maximal effect; % is scaled to controls: 0 for no effect and ±100 for the full control effect; nearly all actives have a fitted effect of over 65% in size
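S16 Pmp22-F2sN Schwann cells (500-1,000/well) in phenol-red-free DMEM with 10% FBS received 23 nL compound by pin tool for 24 h at 37 °C. Viability was then read as CellTiter-Glo luminescence after 15 min at room temperature.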
mTORC1 inh = Acumen qHTS Assay for Inhibitors of the mTORC1 Signaling Pathway in MEF (Tsc2-/-, p53-/-) Cells: Sytravon; Potency, µM (doses to about 38.3 µM), for the others: at the top dose activity change, negative = inhibition, usual class: inhibitors; Tsc2-/- p53-/- MEF, phospho-rpS6 immunofluorescence/PI, 24 h; AID 493208, 2011; 44,000 tested, 0.78% active;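 also: potency is read from the fitted curve at half-maximal effect; plate controls were DMSO for no effect and rapamycin for full effect; nearly all actives have a fitted effect of over 50% in size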
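Readout is phospho-S6 Alexa 488 signal normalized to PI per well, reported as % active cells with thresholds set from rapamycin (7.5 nM) and DMSO controls. Cells: Tsc2-/-, p53-/- MEFs, 24 hrs compound at 37 C; PI cell number serves as viability.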
PMP22 txn prim = Cell-based coincidence reporter assay to measure PMP22 gene transcription in S16 Pmp22-F2sN cells - Primary screen; 43,000 tested, 2% active; S16 Pmp22-F2sN Schwann cells (luciferase reporters placed in the Pmp22 gene), FLuc/NLuc coincidence luminescence, 24 h; Potency, µM (doses to about 57.5 µM), inactives show at the top dose activity change, negative = inhibition, actives largely listed as inhibitors; AID 1508649, 2021; active = clear falling dose curves in both reporters; inconclusive = both reporters move, but less clearly or upward; inactive = either reporter flat; the % is the NLuc reporter signal; also: potency is read from the fitted curve at half-maximal effect; % is scaled to controls: 0 for no effect and ±100 for the full control effect
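Transcriptional readout in edited S16(c9) cells: two luciferases reported from the Pmp22 locus, measured in turn after 24 h compound incubation.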
HTT promoter inh = Primary qHTS for Identification of Small Molecule Inhibitors of Huntingtin Promoter Activity; HEK293 HTT promoter firefly luciferase reporter, 24 h; Potency, µM (highest dose often 57.5 µM), for inactives: top-dose activity change, negative = inhibition, most hits filed as inhibitors; 48,000 tested, 0.93% active; AID 1508623, 2021; also: potency is read from the fitted curve at half-maximal effect; nearly all actives have a fitted effect of over 50% in size
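HEK293 luciferase promoter-reporter cells (2,500/well) plated 24 h, then compounds added at up to 57.5 uM final for 24 h at 37 °C. Firefly luminescence by Dual-Glo, normalized to vehicle (0%) and zero RLU (-100%).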
HTT-AS promoter = Primary qHTS for Identification of Small Molecule Activators of Huntingtin-Antisense Promoter Activity. HEK293 HTT-AS promoter firefly luciferase reporter, 24 h; response scale: percent change from vehicle, -100% = no light. Potency, µM (titrated, usually from 57.5 µM), without a hit: at the highest dose activity change, positive = activation, most hits filed as activators. 48,000 tested, 0.24% active. AID 1508624, 2021; also: potency is read from the fitted curve at half-maximal effect; nearly all actives have a fitted effect of over 55% in size
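HEK293 Fluc reporter, 2,500 cells/well, 24 h pre-culture; cpds up to 57.5 uM final, 24 h 37 degrees C; Dual-Glo, 10 min RT; normalized vehicle = 0%, zero RLU = -100%.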
SKOV3 invasion = Primary qHTS assay for Inhibitors of ovarian cancer metastasis using an organotypic tumor microenvironment (TME) model | SKOV3ip1-GFP adhesion/invasion on 3D omental model, fluorescence | Potency, µM (titrated, usually from 45.8 µM), for inactives: at the highest dose activity change, negative = inhibition, most hits filed as inhibitors | 46,000 tested, 0.1% active | AID 1963576, 2024;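 also: potency is read from the fitted curve at half-maximal effect; plate controls were DMSO wells for no effect and tomatine positive control wells for full effect; nearly all actives have a fitted effect of over 65% in size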
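Adhesion/invasion was scored as fixed GFP-labeled SKOV3ip1 cell counts (488/509 nm), normalized to DMSO and tomatine controls. Cancer cells in serum-free medium, with four compound doses (0.36-46 umol/L), sat 2 hr at RT then 16 hr at 37 C on a 48 hr fibroblast/mesothelial/ECM culture.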
NLuc saturating = Biochemical NLuc saturation counterscreen for small molecule modulators of PMP22 gene expression - Nano-Glo assay. 690 tested, 4% active. Secreted NLuc enzyme (filtered S16 cell medium), Nano-Glo luminescence. shares compounds with PMP22 txn prim. Potency, µM (top dose mostly 57.5 µM), for the others: at the highest dose activity change, negative = inhibition, usual class: inhibitors; also: potency is read from the fitted curve at half-maximal effect; % is scaled to controls: 0 for no effect and ±100 for the full control effect
NLuc Km counter = Biochemical coelenterazine-based NLuc counterscreen for small molecule modulators of PMP22 gene expression - Km assay; shares compounds with PMP22 txn prim; secreted NLuc enzyme, coelenterazine luminescence, Km conditions; Potency, µM (top dose mostly 57.5 µM), without a hit: at the highest dose activity change, negative = inhibition, actives largely listed as inhibitors; 690 tested, 5% active; also: potency is read from the fitted curve at half-maximal effect; % is scaled to controls: 0 for no effect and ±100 for the full control effect
FLuc counter = Biochemical FLuc counterscreen for small molecule modulators of PMP22 gene expression; shares compounds with PMP22 txn prim; purified P. pyralis FLuc, luminescence, 10 min; Potency, µM (doses to about 57.5 µM), for the others: at the highest dose activity, negative = inhibition, usual class: inhibitors; 690 tested, under 10 active; AID 1508640, 2021; also: % of control where 0% means no effect
Target sequence (P08659 whole entry, looked up): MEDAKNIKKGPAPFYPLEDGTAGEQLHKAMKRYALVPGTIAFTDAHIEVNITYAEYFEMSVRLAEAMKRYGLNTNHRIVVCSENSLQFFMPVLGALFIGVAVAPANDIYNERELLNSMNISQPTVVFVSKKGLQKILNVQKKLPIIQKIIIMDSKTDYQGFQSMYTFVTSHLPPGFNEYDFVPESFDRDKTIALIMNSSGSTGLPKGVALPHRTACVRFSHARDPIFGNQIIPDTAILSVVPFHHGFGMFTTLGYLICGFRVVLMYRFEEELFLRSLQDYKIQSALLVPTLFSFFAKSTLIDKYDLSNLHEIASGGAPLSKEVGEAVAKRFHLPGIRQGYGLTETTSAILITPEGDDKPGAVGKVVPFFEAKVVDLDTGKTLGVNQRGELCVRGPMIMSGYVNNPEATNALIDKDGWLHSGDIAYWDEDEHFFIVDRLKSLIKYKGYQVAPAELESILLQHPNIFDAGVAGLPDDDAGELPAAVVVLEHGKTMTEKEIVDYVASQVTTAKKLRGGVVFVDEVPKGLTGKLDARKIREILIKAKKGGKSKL
S16 F2sN tox cnf = Cell viability qHTS assay in S16 Pmp22-F2sN cells - Confirmatory screen. Potency, µM (highest dose often 57.5 µM), inactives show at the top dose activity change, negative = viability loss, most hits filed as cytotoxic. S16 Schwann cells viability, CellTiter-Glo ATP luminescence, 24 h. 690 tested, 7% active. AID 1508641, 2021. shares compounds with PMP22 txn prim; also: potency is read from the fitted curve at half-maximal effect; % is scaled to controls: 0 for no effect and ±100 for the full control effect
PMP22 txn conf = Cell-based coincidence reporter assay to measure PMP22 gene transcription in S16 Pmp22-F2sN cells - Confirmatory screen | shares compounds with PMP22 txn prim | S16 Schwann cells Pmp22-F2sN, dual luciferase, 24 h | Potency, µM (top dose mostly 57.5 µM), inactives show at the highest dose activity change, negative = inhibition, hits mostly inhibitors | 690 tested, 22% active; active = clear falling dose curves in both reporters; inconclusive = both reporters move, but less clearly or upward; inactive = either reporter flat; the % is the FLuc reporter signal; also: potency is read from the fitted curve at half-maximal effect
PMP22 prot conf = Cell-based HiBiT reporter assay to measure PMP22 protein expression in S16 Pmp22-HiBiT cells - Confirmatory screen. Potency, µM (series often up to 27.9 µM), inactives show at the highest dose activity change, negative = inhibition, hits mostly inhibitors. 95 tested, under 10 active. shares compounds with PMP22 txn prim. S16 Schwann cells Pmp22-HiBiT, luminescence, 48 h
Target sequence (P25094 whole entry, looked up): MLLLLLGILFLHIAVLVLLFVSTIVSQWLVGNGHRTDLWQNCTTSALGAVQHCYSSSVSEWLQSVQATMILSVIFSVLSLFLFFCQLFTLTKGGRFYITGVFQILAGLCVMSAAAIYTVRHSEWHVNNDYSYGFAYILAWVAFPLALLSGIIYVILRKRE
The depositor's hits bear a star; i = inactive; ? = inconclusive; . = not tested or not shown. Unless noted, calls follow the shape of the dose curve; as a rule, active = well fitted curve in the direction sought with a large enough effect; inconclusive = small, poorly fitted or top-dose-only effect, or another doubt; inactive = no such curve, though single readings can be large; an effect the other way counts as inactive or inconclusive.

SMILES | S16 viability | mTORC1 inh | PMP22 txn prim | HTT promoter inh | HTT-AS promoter | SKOV3 invasion | NLuc saturating | NLuc Km counter | FLuc counter | S16 F2sN tox cnf | PMP22 txn conf | others
COC(=O)c1cc(NC(=O)CCc2c(C)nc3cc(-c4ccccc4)nn3c2C)cc(C(=O)OC)c1 | 4% | -13% | 6% | -25% | -20% | 21% | . | . | . | . | .
Cc1nnc(N2CCC(C(=O)NC3CCCCC3)CC2)c2nn(-c3ccc(Cl)cc3)c(C)c12 | -2% | -7% | -5% | 0% | -10% | 3% | . | . | . | . | .
N#CC1=C2SCN(C3CCCCC3)CN2C(=O)CC1c1c(F)cccc1Cl (configuration not stated) | -2% | -1% | 9.5µM* | -18% | -14% | 1% | 11µM* | 7.7µM* | -11% | 2% | -18%
O=C(CSc1nc2nccnc2c(=O)n1CCc1c[nH]c2ccccc12)Nc1ccc(F)cc1 | 12% | 6% | 7µM* | -22% | -31% | 21% | ? | ? | -14% | 7% | -40%
CNC1CCC(N(Cc2cccc(-c3ccncc3)c2)C(=O)c2sc3c(F)ccc(F)c3c2Cl)CC1 (configuration not stated) | . | . | . | -15% | -16% | -4% | . | . | . | . | .
O=c1ccn([C@@H]2O[C@H](CO)[C@H](O)[C@H]2O)c(=O)[nH]1 | . | . | . | ? | 4% | -9% | . | . | . | . | .
COc1cc(NS(=O)(=O)c2ccc3[nH]c4c(c3c2)CCCC4)cc(OC)c1OC | -7% | ? | 12µM* | ? | -55% | i | -10% | ? | -2% | -19% | ?
CCC(C(=O)Nc1c(C)cc(C)cc1C)n1c(=O)c(-c2ccccc2NC(C)=O)nc2ccccc21 (configuration not stated) | -2% | 0% | -13% | -9% | -7% | 2% | . | . | . | . | .
COc1cc(Cl)c(NS(=O)(=O)c2ccc(-c3coc(C)n3)cc2)c(OC)c1 | -16% | ? | 13µM* | ? | -53% | i | ? | ? | 0% | ? | -13%
Cc1ccc(C(=O)c2oc3ccccc3c2NC(=O)c2nc(S(C)(=O)=O)ncc2Cl)cc1F | ? | 1% | 7.6µM* | -7% | 7% | -14% | -9% | -16% | -2% | 22µM* | 13µM*
CCOc1ccccc1C(=O)Nc1c(C(=O)Nc2ccc(F)cc2)oc2ccccc12 | 20% | -17% | 4.1µM* | ? | -38% | -10% | ? | -7% | -7% | -3% | 5.6µM*
CCC(C)NC(=O)C1CCN(C(=O)c2cc3sccc3n2Cc2ccc(Cl)cc2)CC1 (configuration not stated) | ? | 0% | 8.9µM* | 8.9µM* | -54% | -7% | ? | ? | 11% | ? | 14µM* | PMP22 prot conf=1.6µM*
CCCCOc1c(C(=O)c2c(F)cc(C)cc2F)cnc2n[nH]cc12 | . | . | . | ? | -18% | 27% | . | . | . | . | .
CCOc1ccc(NC(=O)c2oc3ccccc3c2NC(=O)c2c(F)cccc2F)cc1 | -3% | -23% | -6% | -15% | -3% | i | . | . | . | . | .
CC(C)[C@H](O)C(=O)N[C@@H](C)C(=O)N[C@@H]1C(=O)N(C)CCc2ccccc21 | . | . | . | -13% | -2% | 4% | . | . | . | . | .
O=S(=O)(c1ccc(-c2csc(=Nc3ccc(OC(F)(F)Cl)cc3)n2CCCO)cc1)N1CCCC1 | ? | ? | 15µM* | ? | -63% | ? | 0% | -2% | -10% | 22µM* | 19µM*
CCOc1ccc(NC(=O)Cn2c(=O)n(Cc3ccc4c(c3)OCO4)c(=O)c3ccc(C(=O)NC4CCCCC4)cc32)cc1 | 1% | 0% | 17µM* | -15% | -16% | i | 4% | 10% | 0% | ? | 13µM*
Cc1nnc(N2CCCC(C(=O)Nc3ccccc3C(F)(F)F)C2)c2nn(-c3ccccc3)c(C)c12 (configuration not stated) | 28µM* | -8% | 13µM* | ? | -31% | ? | -19% | -2% | 4% | ? | ?
CCCN1CCN(CCCNC(=O)Cn2c(-c3cccs3)cc3cc(Cl)ccc32)CC1 | ? | 0% | 11µM* | ? | -27% | ? | 1% | -3% | 2% | ? | ?
CCN1CCN(c2nc3c(S(=O)(=O)c4ccc(C)cc4)nnn3c3ccsc23)CC1 | -20% | 3% | 17µM* | -12% | -18% | i | -6% | -17% | 0% | 9% | -35%
